This excerpt belongs to a sample that is enriched for hits.
ST2 IL33 inh: inhibitors of human ST2 (IL1RL1) binding to IL-33; AlphaLISA ST2-Fc/biotin-IL-33 interaction, 1 h; inhibition, % for hits at 17 µM; actives 2.3% (n = 78,000); in the data active = inhibition above about 30%
Target sequence (Q01638 whole entry, looked up): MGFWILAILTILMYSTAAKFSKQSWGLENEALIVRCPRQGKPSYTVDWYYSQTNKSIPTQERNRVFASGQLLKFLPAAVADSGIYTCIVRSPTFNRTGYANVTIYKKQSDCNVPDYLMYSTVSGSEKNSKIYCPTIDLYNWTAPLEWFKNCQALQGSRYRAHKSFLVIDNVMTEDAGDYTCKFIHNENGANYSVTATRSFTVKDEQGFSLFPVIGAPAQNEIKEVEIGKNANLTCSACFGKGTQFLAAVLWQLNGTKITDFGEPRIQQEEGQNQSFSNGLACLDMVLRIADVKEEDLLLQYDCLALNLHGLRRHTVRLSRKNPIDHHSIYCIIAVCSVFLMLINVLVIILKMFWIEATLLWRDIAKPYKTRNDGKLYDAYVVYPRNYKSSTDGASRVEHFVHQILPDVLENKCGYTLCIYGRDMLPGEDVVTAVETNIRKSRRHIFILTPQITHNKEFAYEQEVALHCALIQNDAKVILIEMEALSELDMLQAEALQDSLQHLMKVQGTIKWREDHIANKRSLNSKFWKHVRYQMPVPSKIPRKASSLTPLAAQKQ
Numbers without * were called inactive; i = inactive; ! = not active in a repeat.

SMILES	ST2 IL33 inh
Cc1ccc2nc(-c3c[nH]c4ccccc34)c(NC3CCCC3)n2c1	i
Cc1ccc(-n2cccc2)cc1[N+](=O)[O-]	31.0%*
CC(C)c1ccc(N2C(=O)C3C4C=CC(C4)C3C2=O)cc1 (stereo not drawn)	i
COc1ccccc1CN(C(=O)c1ccc2nc(C)[nH]c2c1)C1CC1	i
N#Cc1ccccc1-c1nc2c3c(c(N)ccc3n1)C(=O)c1ccccc1-2	42.0%*
COc1ccc(NC(=O)c2ccc(Br)cc2)c([N+](=O)[O-])c1	i
COc1cccc(NC(=O)c2oc3ccccc3c2NC(=O)COc2ccccc2F)c1	i
COc1cc(F)c(-c2nccn2C(C)CCn2cccn2)c(F)c1 (stereo not drawn)	i
N#Cc1ccc(/C=C2\NC(=O)N(Cc3ccc(Cl)cc3)C2=O)cc1	30.0%*
Cc1cc(C)n(-c2ccc(F)cc2CNC2CCCN(c3ncccn3)C2)n1 (stereo not drawn)	i
O=C(Nc1ccc(C(F)(F)F)cc1)C(NS(=O)(=O)c1cccs1)c1ccccc1 (stereo not drawn)	i
C(=C\c1cc(/C=C/c2ccccc2)ncn1)/c1ccccc1	i
COc1ccc(OCCN(C)Cc2ccccc2)cc1	i
CCn1c(=O)n(CC(=O)OC)c(=O)c2ccccc21	i
COc1cccc(N2C(=O)c3ccc(-c4nc5ccccc5c(=O)o4)cc3C2=O)c1	i
Cc1cccc(NC(c2cccc(F)c2)c2ccc3cccnc3c2O)n1 (stereo not drawn)	i
Cc1cccc(-n2c3nc(=O)[nH]c(=O)c-3cc3ccccc32)c1C	i
COC(=O)c1cc2n(n1)CCCN(C(=O)c1ccccc1-n1cncn1)C2	i
O=c1oc(/C=C/c2ccco2)nc2sc3c(c12)CCCCC3	36.0%*
Cc1ccc(NC(=O)c2ccccc2)c(NC(=O)c2ccc(CN(C)C)o2)c1	i
Cc1nn(Cc2ccc(F)cc2)c(C)c1NC(=O)c1cc(C2CC2)on1	i
COc1ccc2c(c1OC)C(=O)OC2Nc1ccc(Br)cc1 (stereo not drawn)	i
COc1ccc(Nc2cc(C)nc(Nc3ccc(NC(=O)CC4CCCC4)cc3)n2)cc1	30.0%*
CS(=O)(=O)N1CCN(c2ccc([N+](=O)[O-])c(NCCN3CCOCC3)c2)CC1	i
CCCCNc1nc(CC)c2c(c1C#N)CC(C)(C)OC2	i
SMILES	ST2 IL33 inh
COc1ccc2cc3cc(C(=O)NC(C)C)oc3nc2c1	i
COc1cc2c(cc1OC)C(c1cccc(OCc3ccccc3)c1)CC(=O)N2 (stereo not drawn)	i
O=[N+]([O-])c1ccc(C2SCCN2S(=O)(=O)c2ccc(I)cc2)cc1 (stereo not drawn)	i
O=[N+]([O-])c1cccc(-c2noc([C@@H]3C[C@@H](O)CN3Cc3ccc(CO)o3)n2)c1	58.0%*
COc1cc(OC)c(OC)cc1CN1CCN(c2cc(C)ccc2C)CC1	35.0%*
COc1ccccc1C(CC(=O)O)c1ccco1 (stereo not drawn)	i
O=C(c1cccs1)N1CCN=C1SCc1c(F)cccc1Cl	i
c1nc(-c2cc(NC3CCCC3)nc3[nH]ccc23)cc(N2CCOCC2)n1	30.0%*
CCc1ccc(S(=O)(=O)Nc2ccc([N+](=O)[O-])cc2C)cc1	i
N#Cc1c(NC(=O)c2cc(-c3ccc(Br)cc3)on2)sc2c1CCC2	i
COC(=O)[C@@H]1Cc2ncn(C(C)C)c2CN1S(=O)(=O)Cc1ccccc1	i
Cc1cccc(N2C(=O)c3ccc(-c4nnc(-c5ccccc5)o4)cc3C2=O)c1	i
O=C1NN(c2ccc(F)cc2)C(=O)/C1=C\c1cccn1-c1ccc([N+](=O)[O-])cc1	31.0%*
Cc1cccc2oc(-c3cccc(N=Cc4cccc([N+](=O)[O-])c4O)c3)nc12	i
CCC(=O)Nc1ccc(Br)c(C)c1	i
CCn1c2ccccc2c2cc(C3C(C#N)=C(N)OC4=C3C(=O)CCC4)ccc21 (stereo not drawn)	i
O=C(CSc1ncn[nH]1)Nc1cc(C(F)(F)F)ccc1Cl	i
CC(c1ccccc1)C(CC(=O)O)C(=O)Nc1ccccc1 (stereo not drawn)	i
O=C1NN(c2ccc(Cl)c(Cl)c2)C(=O)/C1=C\c1ccc(-c2cccc(C(=O)O)c2)o1	i
CC(C(=O)N1CCc2c(nc(-c3ccccc3)[nH]c2=O)C1)n1ccnc1 (stereo not drawn)	i
Clc1ccc2nc(N3CCCC3)sc2c1	i
Cc1sc2c(c1[N+](=O)[O-])C(=O)NCCC2	i
Cn1c(=O)c2c(nc(Br)n2Cc2cccc(Br)c2)n(C)c1=O	i
CC(C)c1ccc(C(=O)CSc2ncn[nH]2)cc1	30.0%*
COC(=O)c1ccc(C(=O)Nc2sc3c(c2C#N)CCCCC3)cc1	i
SMILES	ST2 IL33 inh
CC1=C(C#N)C(=O)NC(=O)/C1=C\c1ccc(-c2cccc([N+](=O)[O-])c2)o1	30.0%*
COc1ccccc1N1CCN([C@H]2[C@@H]3OC[C@@H](O3)[C@@H](NCc3ccc(-c4ccccc4)cc3)[C@@H]2O)CC1	i
Cc1nc([N+](=O)[O-])cn1CC(=O)c1ccccc1	i
CCc1ccc(S(=O)(=O)N=C2C=C(Nc3ccc(O)cc3)C(=O)c3ccccc32)cc1	91.0%*
OCCNc1cc(-c2nccc(C3CCCC3)n2)c2cc[nH]c2n1	i
Cc1ccc(S(=O)(=O)N(CC(=O)O)c2cccc(Br)c2)cc1	i
CC(C)c1cc(N2CCCC3(CC2)CNC(=O)O3)nc(C(F)(F)F)n1 (stereo not drawn)	i
CC(C)Oc1ccc(NC(=O)c2ccc([N+](=O)[O-])cc2Cl)cc1	i
C=CCc1ccccc1OCC(O)Cn1c(C)nc2ccccc21 (stereo not drawn)	i
O=C1N=c2ccc(F)cc2=C1c1sc(Nc2ccc(Br)cc2)nc1O	i
O=C1CCCC2=C1C(c1ccc([N+](=O)[O-])cc1)n1nc(SCc3ccccc3)nc1N2 (stereo not drawn)	i
O=C(NCCN1C(=O)c2cccc([N+](=O)[O-])c2C1=O)c1ccncc1	i
Cc1ccc2c(N)c(C(=O)c3ccc(Cl)cc3)sc2n1	i
CCNC(=O)O[C@@H]1CO[C@H]2[C@@H]1OC[C@@H]2NC(=O)Nc1cccc(C(F)(F)F)c1	i
COCCNC(=O)CSc1cc(=O)n(C)c2ccccc12	i
COc1ccc(-c2csc(/C(C#N)=C/c3ccc(Cl)cc3)n2)cc1	34.0%*
Cc1nc2ccccc2c2c1C(=O)N(c1cccnc1Cl)C2=O	i
Cc1csc2ncc(C(=O)Nc3ccc(Cl)cc3)c(=O)n12	i
CCNC(=O)O[C@@H]1CO[C@H]2[C@@H]1OC[C@@H]2NC(=S)Nc1cccc(C(=O)OC)c1	34.0%*
O=C(NC1CCCCCCC1)C1CCCN1S(=O)(=O)c1cccc2nsnc12 (stereo not drawn)	33.0%*
CC(NC(=O)c1cc2ccccc2o1)c1ccccc1 (stereo not drawn)	i
O=[N+]([O-])c1cccc(-c2noc([C@@H]3C[C@@H](O)CN3Cc3cccs3)n2)c1	61.0%*
COc1ccc(C(=O)Nc2ccc([N+](=O)[O-])cc2Cl)cc1OC	i

Screening data from PubChem.
